Experimental data reported in the supplement of paper PMC9477273.

test system: DRIVER-selected RNA biosensor (aptazyme) pool; experiment: maximum fold change of ribozyme cleavage across biosensor pool versus no-compound control; higher = stronger biosensor response (ligand inhibits cleavage); conditions: 10 µM
Protocol: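 CleaveSeq: a pool of resynthesized hammerhead-ribozyme RNA biosensors (sTRSV scaffold with randomized loops, 1,730 sequences) was T7-transcribed at 37 °C for 15-30 min with a single compound at 10 µM. Cleaved and uncleaved products were counted by NGS, and fold change of cleavage was computed against the DMSO-only condition. The value is the maximum fold change of cleavage over all biosensors in the pool. About 255 compounds were tested individually.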

Compound	maximum fold change
Cc1ccc(CNC(=O)CN2CC(c3ccccc3)CC2=O)cc1 (centres undefined)	3.05
CN1CCN(Cc2csc3c2CCCC3)CC1	3.66
O=C(Cn1cnc2sc3c(c2c1=O)CCCC3)NCCCC(=O)N1CCC2(CC1)OCCO2	2.67
O=Cc1cn(Cc2ccc(F)cc2Cl)c2ccccc12	3
